# Inconclusive results are not listed. Unmarked numbers belong to inactive results. Calls of active or inactive are those of the source. The call rests on the fitted dose curve.
# Test: qHTS assay for small molecule agonists of the antioxidant response element (ARE) signaling pathway - cell viability counter screen (AID 743203); further: nearly all actives have a fitted effect of over 55% in size
# Conditions: ARE-bla HepG2 viability, CellTiter-Glo luminescence, 16 h; series mostly up to 73.3 µM
# From the text: National Center for Advancing Translational Sciences [NCATS]
# NIH Chemical Genomics Center [NCGC]
# U.S. Environmental Protection Agency [EPA]
# National Institutes of Environmental Health Sciences [NIEHS]
# National Toxicology Program [NTP]
# U.S. Food and Drug Administration [FDA]
# Oxidative stress has been implicated in the pathogenesis of a variety of diseases ranging from cancer to neurodegeneration. The antioxidant response element (ARE) signaling pathway plays an important role in the amelioration of oxidative stress. The CellSensor ARE-bla HepG2 cell line (Invitrogen) can be used for analyzing the Nrf2/antioxidant response signaling pathway. Nrf2 (NF-E2-related factor 2) and Nrf1 are transcription factors that bind to AREs and activate these genes. The CellSensor ARE-bla Hep G2 cell line contains a beta-lactamase reporter gene under control of the Antioxidant Response Element (ARE) stably integrated into HepG2 cells. The activation of the report gene under culture conditions can be detected by fluorescence intensity. This cell line has been used to screen the Tox21 10K compound library to identify agonists that induce oxidative stress. The cytotoxicity of the Tox21 compound library against the ARE-bla cell line was tested in parallel by measuring the cell viability using CellTiter-Glo assay (Promega, Madison, WI) in the same wells.
# Tox21 Assay Protocol Summary:
# ARE-bla HepG2 cells were dispensed at 2,000 cells/5 ul/well in 1536-well white wall/solid bottom plates using a Multidrop Combi (ThermoFisher Scientific, Waltham, MA) dispenser. After the assay plates were incubated at 37C/5% CO2 for 5 hrs, 23 nL of compounds dissolved in DMSO, positive controls or DMSO only was transferred to the assay plate by a pintool work station (Kalypsys, San Diego, CA). The plates were incubated at 37C/5% CO2 for 16 hrs, followed by addition of 4 ul/well of CellTiter-Glo reagent into the assay plates using a Flying Reagent Dispenser (Aurora Discovery, San Diego, CA). After 30 min incubation at room temperature, the luminescence intensity in the assay plates was measured using a ViewLux (PerkinElmer, Shelton, CT) plate reader.
# On the % scale 0 is the no-effect control and ±100 the full control effect.
SMILES,outcome,"viability change, negative = cytotoxic"
C=CCSSCCC,inactive,–
Cc1c(NC(=O)c2cccnc2)c(=O)n(-c2ccccc2)n1C,inactive,–
N#CCC(=O)NN,inactive,–
CCCCCCCCCCOC(C)=O,inactive,–
COC(=O)CCCCC(=O)O,inactive,–
COC(=O)c1cc(Cl)cc(Cl)c1,inactive,–
CCC(C(=O)OCCN1CCOC(c2ccccc2)C1C)c1ccccc1 (stereo not given),inactive,–
CC(C)C1OCCN1CCOC(=O)NCCCCCCNC(=O)OCCN1CCOC1C(C)C (stereo not given),inactive,–
CC1(C)O[C@H]2CC(=O)OC[C@]23[C@H]2CC[C@@]4(C)[C@H](c5ccoc5)OC(=O)[C@H]5O[C@]54[C@]2(C)C(=O)C[C@@H]13,inactive,–
CC(=O)C1C(=O)C=C(C)OC1=O (stereo not given),inactive,–
N#Cc1ccccc1O,inactive,–
O=C(CN1CCNCC1)NC1CCCCC1,inactive,–
OCC(O)CN1CCN(c2ccccc2)CC1 (stereo not given),inactive,–
CC1=C(C(=O)O)N2C(=O)[C@@H](NC(=O)[C@H](N)C3=CCC=CC3)[C@H]2SC1,inactive,–
CC1(C)Oc2ccc(C#N)cc2[C@@H](N2CCCC2=O)[C@@H]1O,inactive,–
CC(C)NC(=O)c1ccc(C=O)cc1,inactive,–
O=C(O)CSCC(=O)NC1CCSC1=O (stereo not given),inactive,–
CN(C)C(C)(C)CO,inactive,–
CC1=NN(c2ccc(S(=O)(=O)O)cc2)C(=O)C1,inactive,–
COc1cc(OC)nc(O[C@H](C(=O)O)C(OC)(c2ccccc2)c2ccccc2)n1,inactive,–

SMILES,outcome,"viability change, negative = cytotoxic"
CC1=C(C(=O)O)N2C(=O)[C@@H](NC(=O)[C@H](N)c3ccccc3)[C@H]2SC1,inactive,–
CC1=C(O)C(=O)C(C)O1 (stereo not given),inactive,–
CC1OCCC1=O (stereo not given),inactive,–
O=C=NCC1CCCC(CN=C=O)C1 (stereo not given),inactive,–
CN(C)CCOC(=O)C(c1ccccc1)C1(O)CCCC1 (stereo not given),inactive,–
CCO[Si](CC)(OCC)OCC,inactive,–
O=C1c2ccccc2C(=O)c2cc(Cl)ccc21,–,-3.86% [at 8.36 µM]
Cc1ccc2c(c1)C(=O)c1ccccc1C2=O,inactive,–
O=C1CCCCO1,inactive,–
C=CCCCCCCCC,inactive,–
O=C(O)CNC(=O)CNC(=O)CNC(=O)CSC(=O)c1ccccc1,inactive,–
Nc1nnnn1-c1ccccc1,inactive,–
CNCCS(=O)(=O)O,inactive,–
CC(C)C[C@@H]1[C@H](c2ccccc2)OC(=O)N1CCCN1CCCCCC1,inactive,–
CC1CC(=O)CC(C)(C)C1 (stereo not given),inactive,–
CO/N=C(/C(=O)N[C@@H]1C(=O)N2C(C(=O)[O-])=C(C[n+]3ccn4ncccc43)CS[C@H]12)c1nsc(N)n1,inactive,–
CCOc1ccccc1OCC1CNCCO1 (stereo not given),inactive,–
C=C(C)[C@@H]1CC=C(C)CC1,inactive,–
CCCCCCCCCOC(=O)CCCCC(=O)OCCCCCCC,inactive,–
CCC(C)C(=O)OCCc1ccccc1 (stereo not given),inactive,–
